Results reported in PubChem BioAssay (NCATS).
Records with an inconclusive call do not appear. Active and inactive are the calls of the source. Calls follow the shape of the dose curve; as a rule, active = well fitted inhibition curve with a large enough effect; inconclusive = small, poorly fitted or top-dose-only effect; inactive = no such curve, though single readings can be large or run the other way.

experiment: Primary qHTS for small molecule stabilizers of the endoplasmic reticulum resident proteome: Secreted ER Calcium Modulated Protein (SERCaMP) assay (AID 1508630); details: SH-SY5Y GLuc-SERCaMP (Gaussia luciferase released on ER calcium loss) secretion, thapsigargin, luminescence; series mostly up to 38.4 µM
Summary of the method: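 The SH-SY5Y reporter protocol was run at 3 concentrations up to 38.3 uM (primary) or 11 concentrations (follow-up): 16 h compound, 100 nM thapsigargin for 4 h, then extracellular luciferase luminescence.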

Potency, inactive:
Cc1ccccc1-c1cncnc1NCc1ccccc1
CN(C)C(=O)c1ccc(-c2cc(NCc3cccnc3)ncn2)cc1
Cc1noc(C)c1-c1cc(NCc2cccnc2)ncn1
CN(C)c1ncc2nc(-c3cc(F)cc(F)c3)c(=O)n(CCC#N)c2n1
c1nc(NC2CCNCC2)c2cc(-c3ccoc3)ccc2n1
Fc1ccc(Nc2ncncc2-c2ccccc2C(F)(F)F)cc1
COc1ccc(-c2nc3cnc(Oc4ccccc4)nc3n(CCC#N)c2=O)cc1
COc1ccc(-c2nc3cnc(N4CCN(C)CC4)nc3n(Cc3cccs3)c2=O)cc1
COc1ccc(-n2c(=O)c(-c3ccc(F)cc3)nc3cnc(N4CCOCC4)nc32)cc1
Cc1noc(C)c1-c1nccc(N2CCOCC2)n1
COc1ccccc1CCn1c(=O)c(-c2cccc(F)c2)nc2cncnc21
COCCn1c(=O)cnc2cnc(Oc3ccc(OC)cc3)nc21
O=c1c(-c2ccc(F)cc2)nc2cnc(Oc3ccccc3)nc2n1C1CC1
COc1ccc(Oc2ncc3nc(C)c(=O)n(C[C@H]4CCCO4)c3n2)cc1
CCNc1ncc2nc(-c3cccs3)c(=O)n(C)c2n1
COCCNc1nc(-c2ccccc2Cl)nc2ccccc12
CN(C)c1ccc(-c2ccc3ncnc(N(C)C)c3c2)cc1
COCCn1c(=O)c(C)nc2cnc(N(C)C)nc21
COCCNc1ncnc2ccc(-c3cccc(NS(C)(=O)=O)c3)cc12
CC(=O)NCCNc1ncncc1-c1ccc(N(C)C)cc1
COc1ccc(Oc2ncc3nc(-c4ccc(OC)cc4)c(=O)n(C)c3n2)cc1
CN1CCN(c2ncc3nc(-c4ccc(Cl)cc4)c(=O)n(-c4ccccc4)c3n2)CC1
CN1CCN(c2ccnc(-c3ccoc3)n2)CC1
Cc1ccccc1-c1nccc(NCc2cccs2)n1
Cc1cccc(CNc2cc(-c3c(C)noc3C)ncn2)c1
O=c1cnc2cnc(Oc3cccc(Cl)c3)nc2n1C[C@H]1CCCO1
CS(=O)(=O)Nc1cccc(-c2ccc3ncnc(NC4CC4)c3c2)c1
COc1ccc(-n2c(=O)cnc3cnc(N(C)C)nc32)cc1
COc1cccc(Nc2ncc3nc(C)c(=O)n(C4CC4)c3n2)c1
COc1ccc2[nH]cc(CCNc3ncnc4ccc(-c5cccnc5)cc34)c2c1
CC(=O)NCCNc1ncnc2ccc(-c3ccoc3)cc12
CNc1ncnc2ccc(-c3ccccc3CN(C)C)cc12
c1csc(CNc2ncnc3ccc(-c4ccoc4)cc23)c1
COCCn1c(=O)c(C)nc2cnc(Oc3ccc(OC)cc3)nc21
c1cncc(CNc2ncncc2-c2cccnc2)c1
CN(C)C(=O)c1ccc(-c2cc(Nc3ccccc3)ncn2)cc1
COCCNc1ncnc2ccc(-c3ccoc3)cc12
COc1cccc(Cn2c(=O)cnc3cncnc32)c1
CCNc1ncc2nc(-c3cn(C)c4ccccc34)c(=O)n(C)c2n1
COc1ccc(-c2nc3cnc(Oc4cccc(Cl)c4)nc3n(C3CC3)c2=O)cc1
